PLCg1 inh – blocks human PLC-gamma1 enzyme activity. P19174. purified PLC-gamma1, fluorogenic substrate, fluorescence. inhibition, % at 12.2 µM. 370,000 tested, 0.84% active. AID 720700; in the data active = inhibition above about 9.5%
GC-A act – GC-A (human) enzyme activation; HEK293 GC-A cells, cGMP TR-FRET, EC30 ANP; 0% at EC30 ANP, 100% saturating ANP; 370,000 tested, 0.14% active; activation, % at 10 µM; P16066; in the data active = activation above about 40%
Rce1 inh – inhibitors of yeast Ras-converting enzyme; 290,000 tested, 0.27% active; AID 2563; Q03530; yeast membranes, quenched prenylated peptide cleavage fluorescence; calls only;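 active = fall in fluorescence gain of 50% or more versus controls, with final raw signal at or below 3038400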;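 note: plate controls were neutral control wells for no effect and wells lacking membranes for full effect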
Target sequence (Q03530 whole entry, looked up): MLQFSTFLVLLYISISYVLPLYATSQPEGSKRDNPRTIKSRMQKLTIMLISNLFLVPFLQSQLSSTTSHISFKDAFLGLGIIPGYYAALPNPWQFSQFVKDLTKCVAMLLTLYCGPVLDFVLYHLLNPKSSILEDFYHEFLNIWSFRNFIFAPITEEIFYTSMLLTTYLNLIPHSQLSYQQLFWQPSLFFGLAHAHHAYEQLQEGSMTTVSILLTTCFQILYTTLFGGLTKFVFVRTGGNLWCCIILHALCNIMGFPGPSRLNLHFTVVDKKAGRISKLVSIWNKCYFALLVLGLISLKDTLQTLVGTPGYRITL
NPR2 activator – GC-B (human) receptor activation; P20594; HEK293-GC-B cells, CNP EC30, cGMP TR-FRET; 0% at EC30 CNP, 100% saturating CNP; activation, % at 10 µM; 370,000 tested, 0.11% active; AID 1920062;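 active = activation at 10 µM reaching about 35% in either raw or pattern-adjusted values, limit read from the data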
PLC-beta3 inh – inhibitors of human phospholipase C beta3. AID 720704. inhibition, % at 12.2 µM. Q01970. 370,000 tested, 0.18% active. Purified PLC-beta3, fluorogenic substrate, fluorescence;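 note: 0% = median of compound wells on plate and 100% = full blocker control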
M18AAP inhibitor – blocks P. falciparum M18 aspartyl aminopeptidase; recombinant PfM18AAP, H-Glu-NHMec fluorogenic cleavage; inhibition, % at 7.35 µM; 290,000 tested, 1.2% active; AID 1822;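 active = inhibition above the campaign mean inhibition over all tested compounds plus 3 SD, cut at about 28% in these data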;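 note: 0% = plate median of test compound wells and 100% = 2 mM ZnCl2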
PLCg1 ctr – PLC-gamma1 inhibition, counter-screen for PLC-beta3 hits; 3,300 tested, 3.1% active; shares compounds with PLCg1 inh; AID 743258; purified PLC-gamma1, fluorogenic substrate, fluorescence; inhibition, % at 12.3 µM; in the data active = inhibition above about 9.5%
PLCb3 confirm – human PLC-beta3 inhibition, confirmation; 3,300 tested, 1% active; inhibition, % at 12.3 µM; AID 743261; purified PLC-beta3, fluorogenic substrate fluorescence; shares compounds with PLCg1 inh
* marks the source's active call; other numbers are inactive results; i = inactive; . = no result shown. Sampled rows, rich in hits. Any-hit rate of the full collection: about 2.2%. Cut-off read from the data, not from the text of the source, unless noted: active = inhibition above about 11%; inactive = the rest.

SMILES | PLCg1 inh | GC-A act | Rce1 inh | NPR2 activator | PLC-beta3 inh | M18AAP inhibitor | PLCg1 ctr | PLCb3 confirm
COc1ccc(-c2cc(=O)c3cccc(CC(=O)O)c3o2)cc1 | i | 2.8 | . | -0.1 | i | . | . | .
CN1CCN(c2ccc(CNC(=O)C3(C)Cc4c(-c5ccc(C(N)=O)cc5)ccnc4O3)cc2)CC1 (stereo not drawn) | 0.8 | 0.3 | . | 3.6 | 1.5 | . | . | .
Cc1c(C(=O)NCc2ccccc2)oc2ccc(S(=O)(=O)N3CCC4(CC3)OCCO4)cc12 | 10.3* | 3.2 | i | 4.3 | 0.7 | -6.3 | -6.5 | -1.7
COc1ccc(NC(=O)C2CCCN(S(C)(=O)=O)C2)cc1OC (stereo not drawn) | 10.1* | -2.7 | i | 10.9 | -0.9 | -0.9 | -5.3 | -4.0
COc1ccc2c(c1)CCCN2C(=O)C1CCCN(S(=O)(=O)c2cc(OC)ccc2OC)C1 (stereo not drawn) | -1.6 | -2.9 | . | -9.2 | -3.4 | . | . | .
CC1CCCN(C(=O)C23CCC(C)(C(=O)C2)C3(C)C)C1 (stereo not drawn) | 4.8 | -1.2 | i | 1.3 | 11.4* | -10.5 | 4.0 | 7.1
CCCCC(O)(CCCC)C(=O)NN(C(=O)OCC)c1ccccc1 | -0.7 | -6.4 | i | 1.7 | 0.5 | -2.6 | . | .
Cc1cc(NS(=O)(=O)c2ccc(NC(=O)CSc3nnc(-c4ccccn4)n3Cc3ccco3)cc2)nc(C)n1 | -0.1 | -2.5 | . | 2.5 | 2.8 | . | . | .
Cc1cc(NC(=O)C2C3C(=O)N(Cc4ccc(Cl)cc4)C(C(=O)NCc4ccccc4)C34C=CC2(C)O4)no1 (stereo not drawn) | 10.3* | -8.1 | i | 5.0 | 13.3* | 0.8 | -3.9 | -2.3
CCOc1ccccc1NC(=O)C1CCCN1C(=O)c1cccs1 (stereo not drawn) | 10.2* | -0.5 | . | 1.8 | -1.7 | . | -6.7 | -1.6
CCN(CC)C(=O)C1CCCN(Cc2ccc(N(C)C)cc2)C1 (stereo not drawn) | 10.2* | -1.9 | i | 5.2 | -2.1 | . | -2.0 | -0.1
Oc1ccc(C(=S)N2CCCCCC2)cc1 | 4.4 | 0.9 | i | -1.8 | 8.6 | -5.1 | . | .
CCN(CC)c1ccc(NC(=O)CN2C(=O)CSc3ncccc32)c(C)c1 | -1.3 | . | i | . | -0.6 | 2.3 | . | .
Nc1cc(S(=O)(=O)O)cc([N+](=O)[O-])c1O | 33.0* | -1.3 | i | -2.4 | -0.8 | 8.2 | 64.3* | 9.9
O=C1NC(=O)C(c2ccc(Cl)cc2Cl)N1 (stereo not drawn) | -0.9 | 0.5 | . | 0.6 | -6.8 | . | . | .
Nc1cc(=O)[nH]c(SCc2cccc(Cl)c2)n1 | 10.0* | -2.1 | . | -3.7 | 10.3 | -3.6 | 2.0 | 3.3
O=C(Nc1ccc(F)cc1)Nc1cccnc1Cl | 12.7* | -9.9 | i | -0.1 | -2.8 | -3.8 | -8.6 | -2.1
O=C(C[C@H]1CC[C@H]2[C@@H](COC[C@@H](O)CN2C(=O)c2cnccn2)O1)NCc1ccc(Oc2ccccc2)cc1 | 1.9 | 3.1 | . | 2.6 | 11.0* | . | -6.1 | 0.1
O=C(NCCCN1CCCC1=O)c1cc(-c2ccc(F)cc2)nc2ccccc12 | -77.1 | -0.9 | . | 2.4 | -97.1 | . | . | .
Cc1ccccc1N1CCN(C(=O)CCn2nnc3ccccc32)CC1 | -0.8 | -5.6 | . | -3.7 | 0.8 | . | . | .
O=C(CSc1nnc(-c2ccco2)n1-c1ccc(Cl)cc1)Nc1ccccc1-c1ccccc1 | 1.7 | -18.5 | . | -19.7 | 0.3 | . | . | .
N#CCc1ccc(NC(=O)c2ccc(CN3CCc4ccccc4C3)cc2)cc1 | -0.5 | 0.2 | i | 0.0 | -7.6 | 12.1 | . | .
CC(=O)Nc1ccc(-c2ccnc3c2CC(C)(C(=O)NCCc2ccccc2)O3)cc1 (stereo not drawn) | 13.7* | -3.0 | . | 8.3 | 5.9 | . | -3.6 | 0.2
CC(=O)CC[C@H]1CC[C@]2(CCCN(C(=O)C(C)(C)C)C2)O1 | -1.6 | 1.6 | . | -2.8 | -0.7 | . | . | .
O=S1(=O)C=CCN1Cc1cn(Cc2cccc(C(F)(F)F)c2)nn1 | -0.9 | 1.4 | . | 1.2 | 0.8 | . | . | .
COC(=O)[C@]12C[C@H](CC(=O)NCCC(C)C)C(=O)N(CCc3ccc(OC)c(OC)c3)C1=C[C@H](COCc1ccccc1)O[C@@H]2C | 0.5 | -1.1 | . | -2.1 | -0.6 | . | . | .
COc1ccc(CNCC(O)(c2ccc(Cl)cc2)c2ccc(Cl)cc2)cc1OC | 9.8* | -39.2 | i | -21.7 | 5.7 | 4.1 | -1.8 | 2.8

Assay outcomes (PubChem)
